In PubChem BioAssay (Tox21):
Records with an inconclusive call do not appear. Activity calls are given as the source filed them. Unless noted, calls come from the whole dose curve; as a rule, active = well fitted curve in the direction sought with a large enough effect in the repeat runs; inconclusive = weak or mixed curves; inactive = no such curve, though single readings can be large; an effect the other way counts as inactive or inconclusive.
% is set by controls: 0 for no effect and ±100 for the full control effect; potency is the fitted concentration of half-maximal effect.

Tested on: not listed separately
Assay: Nuclear factor erythroid 2-related factor 2/antioxidant responsive element (Nrf2/ARE) small molecule agonists: qHTS cell viability counter screen in human keratinocytes (AID 1919968); note: nearly all actives have a fitted effect of over 55% in size
Conditions: KeratinoSens HaCaT ARE cells viability, CellTiter-Fluor, 24 h; series mostly up to 92.4 µM; activity change, negative = cytotoxicity: at the top concentration
In short: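 Parallel cytotoxicity read: KeratinoSens HaCaT cells, compound treatment 23 h, viability by CellTiter-Fluor fluorescence 1 h post-reagent.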
In the case of `CCC(C)c1cc([N+](=O)[O-])cc([N+](=O)[O-])c1OC(=O)C=C(C)C` (configuration not stated), the Potency is reported as 48.6 µM (active). With `O=c1[nH]c2ccccc2n1CCCN1CCC(n2c(=O)[nH]c3cc(Cl)ccc32)CC1` the “activity change, negative = cytotoxicity” value was -14% [at 42.5 µM] (inactive). For `CCCN(CCC)CCc1c[nH]c2ccccc12`, the “activity change, negative = cytotoxicity” value was -11.2% (inactive). In the case of `CCOC(=O)C(SP(=S)(OC)OC)c1ccccc1` (configuration not stated), the “activity change, negative = cytotoxicity” value is reported as 15.9% (inactive). In the case of `CCOP(=S)(OCC)SCS(=O)(=O)C(C)(C)C`, the “activity change, negative = cytotoxicity” value is reported as 1.09% (inactive). With `O=NN(CCO)CCO` the “activity change, negative = cytotoxicity” value was 4.45% (inactive). For `c1coc(-c2nc3ccccc3[nH]2)c1`, the “activity change, negative = cytotoxicity” value was 0.767% (inactive). In the case of `CC1CCC(C(C)C)C(OC(=O)c2ccccc2N)C1` (configuration not stated), the Potency is reported as 30.2 µM (active). With `Cc1ccn2nc(S(=O)(=O)Nc3c(F)cccc3F)nc2n1` the “activity change, negative = cytotoxicity” value was -1.2% (inactive). For `O=[N+]([O-])c1ccc(Cl)c(Cl)c1Cl`, the “activity change, negative = cytotoxicity” value was 7.47% (inactive). In the case of `CCOP(=S)(Oc1cnc(C(C)(C)C)nc1)OC(C)C` (configuration not stated), the “activity change, negative = cytotoxicity” value is reported as -9.16% (inactive). For `O=C1c2ccccc2C(=O)c2ccccc21`, the activity change, negative = cytotoxicity was 8.6% [at 19 µM] (inactive). With `C[C@H](N)[C@H](O)c1ccc(O)c(O)c1` the “activity change, negative = cytotoxicity” value was -4.41% [at 42.5 µM] (inactive). In the case of `CCN(CC)C(=S)[S-].CCN(CC)C(=S)[S-].[Zn+2]`, the Potency is reported as 0.481 µM (active). With `CCCCN(N=O)C(=N)N[N+](=O)[O-]` the “activity change, negative = cytotoxicity” value was -9.95% (inactive). For `IC(I)=C(I)I`, the Potency was 27.3 µM (active). In the case of `CON(C)C(=O)Nc1ccc(Br)c(Cl)c1`, the “activity change, negative = cytotoxicity” value is reported as 5.32% (inactive). In the case of `CCC1(C2=NCCN2)Cc2ccccc2O1` (configuration not stated), the “activity change, negative = cytotoxicity” value is reported as 2.67% [at 42.5 µM] (inactive). For `C=CC(=O)OCC(COC(=O)C=C)(COC(=O)C=C)COC(=O)C=C`, the Potency was 9.69 µM (active). In the case of `CCNC(=O)NC(=O)/C(C#N)=N/OC`, the “activity change, negative = cytotoxicity” value is reported as 0.115% (inactive). For `CCOc1nc(C(Cl)(Cl)Cl)ns1`, the “activity change, negative = cytotoxicity” value was 4.34% (inactive). With `CC(=O)[O-].CC(=O)[O-].[Hg+2]` the Potency was 3.06 µM (active). In the case of `O=CCCl`, the “activity change, negative = cytotoxicity” value is reported as -1.56% (inactive). For `ClC1=C(Cl)[C@]2(Cl)[C@@H]3[C@@H]4C[C@@H]([C@H]5O[C@@H]45)[C@@H]3[C@@]1(Cl)C2(Cl)Cl`, the Potency was 48.6 µM (active). In the case of `COc1cccc2c1C(=O)c1c(O)c3c(c(O)c1C2=O)C[C@@](O)(C(=O)CO)CC3OC1CC(N2CCOC(OC)C2)C(O)C(C)O1` (some centres not stated), the Potency is reported as 7.5 µM (active). In the case of `CCCCOC(=O)c1ccccc1N`, the “activity change, negative = cytotoxicity” value is reported as -2.7% (inactive). With `Nc1cc(Cl)ccc1Cl` the “activity change, negative = cytotoxicity” value was -1.86% (inactive). For `CCCN1CCC[C@@H]2Cc3nc(N)ncc3C[C@H]21`, the “activity change, negative = cytotoxicity” value was 11% [at 42.5 µM] (inactive). In the case of `CNC(=O)Oc1cccc(C(C)C)c1`, the “activity change, negative = cytotoxicity” value is reported as -2.48% (inactive). For `CC(=O)OC(c1ccccc1)C(Cl)(Cl)Cl` (configuration not stated), the “activity change, negative = cytotoxicity” value was -4.11% (inactive). In the case of `CC(C)C(Nc1ccc(C(F)(F)F)cc1Cl)C(=O)OC(C#N)c1cccc(Oc2ccccc2)c1` (configuration not stated), the “activity change, negative = cytotoxicity” value is reported as 15.9% (inactive). In the case of `C[CH2][Hg][N]1C(=O)C2C(C1=O)C1(Cl)C(Cl)=C(Cl)C2(Cl)C1(Cl)Cl` (configuration not stated), the Potency is reported as 5.17 µM (active). With `CCCCCCCCc1ccc(O)cc1` the Potency was 43.5 µM (active). With `Oc1ccc2[nH]cc(CCCCN3CC=C(c4ccccc4)CC3)c2c1` the “activity change, negative = cytotoxicity” value was -22.5% [at 42.5 µM] (inactive). In the case of `CC(=O)[O-].CC(=O)[O-].O.O.[Cd+2]`, the Potency is reported as 42.7 µM (active). In the case of `NC(=O)CI`, the “activity change, negative = cytotoxicity” value is reported as 1.35% (inactive). With `CCN(CC)c1nc(C)cc(OP(=S)(OC)OC)n1` the “activity change, negative = cytotoxicity” value was 5.42% (inactive). In the case of `COC(=O)C(C)N(C(=O)Cc1ccccc1)c1c(C)cccc1C` (configuration not stated), the “activity change, negative = cytotoxicity” value is reported as 6.16% (inactive). In the case of `CCCSP(=O)(OCC)SCCC`, the “activity change, negative = cytotoxicity” value is reported as 11.4% (inactive). With `OCCBr` the “activity change, negative = cytotoxicity” value was 4.6% (inactive).

Molecular target: Gonadotropin-releasing hormone receptor (Homo sapiens) (UniProt P30968)
Sequence (P30968 whole entry, looked up): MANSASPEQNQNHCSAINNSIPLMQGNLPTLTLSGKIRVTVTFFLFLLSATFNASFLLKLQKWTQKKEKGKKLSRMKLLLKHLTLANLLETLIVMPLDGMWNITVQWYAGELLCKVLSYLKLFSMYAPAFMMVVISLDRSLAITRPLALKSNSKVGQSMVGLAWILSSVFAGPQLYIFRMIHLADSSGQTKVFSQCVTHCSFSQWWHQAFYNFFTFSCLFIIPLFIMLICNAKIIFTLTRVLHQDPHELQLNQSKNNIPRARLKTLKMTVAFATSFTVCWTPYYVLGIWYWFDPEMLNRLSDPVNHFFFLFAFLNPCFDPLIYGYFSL
Assay: Human gonadotropin-releasing hormone receptor (GnRHR) small molecule agonists, calcium flux assay in GnRHR-HEK293 cells (AID 1920063; calls by dose curve; note: nearly all actives have a fitted effect of over 35% in size)
Conditions: calcium flux fluorescence, agonist mode; series mostly up to 57.6 µM; activity change: at the top concentration
In short: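 Calcium flux, agonist mode, human GnRHR stably integrated in HEK293; dye 1 h at 37 C before compound; Ex/Em=480/540 kinetic read, 3 min; 15 concentrations, triplicate.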
In the case of `CCC(C)c1cc([N+](=O)[O-])cc([N+](=O)[O-])c1OC(=O)C=C(C)C` (configuration not stated), the “activity change” value is reported as 6% (inactive). With `O=c1[nH]c2ccccc2n1CCCN1CCC(n2c(=O)[nH]c3cc(Cl)ccc32)CC1` the “activity change” value was 3.08% [at 26.4 µM, stronger effect = higher value] (inactive). In the case of `CCCN(CCC)CCc1c[nH]c2ccccc12`, the “activity change” value is reported as 0.517% (inactive). In the case of `CCOP(=S)(OCC)SCS(=O)(=O)C(C)(C)C`, the “activity change” value is reported as 0.705% (inactive). In the case of `O=NN(CCO)CCO`, the “activity change” value is reported as -0.0072% (inactive). In the case of `O=[N+]([O-])c1ccc(Cl)c(Cl)c1Cl`, the “activity change” value is reported as 4.52% (inactive). In the case of `CCN(CC)C(=S)[S-].CCN(CC)C(=S)[S-].[Zn+2]`, the Potency is reported as 9.69 µM (active). In the case of `CCCCN(N=O)C(=N)N[N+](=O)[O-]`, the “activity change” value is reported as 0.107% (inactive). For `CCC1(C2=NCCN2)Cc2ccccc2O1` (configuration not stated), the “activity change” value was 1.26% [at 26.4 µM, stronger effect = higher value] (inactive). In the case of `C=CC(=O)OCC(COC(=O)C=C)(COC(=O)C=C)COC(=O)C=C`, the “activity change” value is reported as -0.098% (inactive). For `CCOc1nc(C(Cl)(Cl)Cl)ns1`, the “activity change” value was -0.0185% (inactive). With `CC(=O)[O-].CC(=O)[O-].[Hg+2]` the Potency was 38.9 µM (active). In the case of `O=CCCl`, the “activity change” value is reported as 2.02% (inactive). In the case of `ClC1=C(Cl)[C@]2(Cl)[C@@H]3[C@@H]4C[C@@H]([C@H]5O[C@@H]45)[C@@H]3[C@@]1(Cl)C2(Cl)Cl`, the Potency is reported as 7.76 µM (active). With `Nc1cc(Cl)ccc1Cl` the “activity change” value was -1.4% (inactive). With `CNC(=O)Oc1cccc(C(C)C)c1` the “activity change” value was -0.579% (inactive). In the case of `CC(=O)OC(c1ccccc1)C(Cl)(Cl)Cl` (configuration not stated), the “activity change” value is reported as 1.22% (inactive). With `CC(C)C(Nc1ccc(C(F)(F)F)cc1Cl)C(=O)OC(C#N)c1cccc(Oc2ccccc2)c1` (configuration not stated) the “activity change” value was 0.127% (inactive). In the case of `NC(=O)CI`, the “activity change” value is reported as -0.123% (inactive). With `CCN(CC)c1nc(C)cc(OP(=S)(OC)OC)n1` the “activity change” value was 1.5% (inactive). With `COC(=O)C(C)N(C(=O)Cc1ccccc1)c1c(C)cccc1C` (configuration not stated) the “activity change” value was 4.27% (inactive).

Molecular target: KiSS-1 receptor (Homo sapiens) (UniProt Q969F8)
Sequence (Q969F8 whole entry, looked up): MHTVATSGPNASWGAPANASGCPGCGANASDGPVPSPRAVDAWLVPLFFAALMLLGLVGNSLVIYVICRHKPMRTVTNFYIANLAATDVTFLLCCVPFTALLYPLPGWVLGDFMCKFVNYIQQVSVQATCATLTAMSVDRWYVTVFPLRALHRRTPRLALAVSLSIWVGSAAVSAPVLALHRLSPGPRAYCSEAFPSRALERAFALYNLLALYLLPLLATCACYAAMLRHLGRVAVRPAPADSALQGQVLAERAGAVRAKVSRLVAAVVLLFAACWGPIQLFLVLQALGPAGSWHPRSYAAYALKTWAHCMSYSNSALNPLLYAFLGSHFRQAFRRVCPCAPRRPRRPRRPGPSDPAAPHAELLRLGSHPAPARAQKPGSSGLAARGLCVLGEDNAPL
Assay: Human kisspeptin (KISS1R) small molecule agonists, calcium flux assay in KISS1R-HEK293 cells (AID 1920064)
Conditions: KISS1R-HEK293, calcium flux fluorescence, agonist; series mostly up to 76.8 µM; activation: at the top concentration
In short: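 Triplicate 15-concentration series were applied to dye-loaded human KISS1R HEK293 cells, and agonist-evoked calcium fluorescence was captured for 3 min.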
With `CCOC(=O)C(SP(=S)(OC)OC)c1ccccc1` (configuration not stated) the “activation” value was -0.433% (inactive). In the case of `c1coc(-c2nc3ccccc3[nH]2)c1`, the “activation” value is reported as -3.91% (inactive). For `CC1CCC(C(C)C)C(OC(=O)c2ccccc2N)C1` (configuration not stated), the “activation” value was 3.21% (inactive). With `Cc1ccn2nc(S(=O)(=O)Nc3c(F)cccc3F)nc2n1` the “activation” value was -1.78% (inactive). In the case of `CCOP(=S)(Oc1cnc(C(C)(C)C)nc1)OC(C)C` (configuration not stated), the “activation” value is reported as 0.416% (inactive). In the case of `O=C1c2ccccc2C(=O)c2ccccc21`, the activation is reported as 8.4% [at 15.8 µM] (inactive). In the case of `C[C@H](N)[C@H](O)c1ccc(O)c(O)c1`, the “activation” value is reported as 0% [at 35.3 µM] (inactive). For `CCN(CC)C(=S)[S-].CCN(CC)C(=S)[S-].[Zn+2]`, the Potency was 19.3 µM (active). For `IC(I)=C(I)I`, the “activation” value was 5.94% (inactive). For `CON(C)C(=O)Nc1ccc(Br)c(Cl)c1`, the “activation” value was -0.675% (inactive). For `CCC1(C2=NCCN2)Cc2ccccc2O1` (configuration not stated), the “activation” value was 0.0102% [at 35.3 µM] (inactive). In the case of `CCNC(=O)NC(=O)/C(C#N)=N/OC`, the “activation” value is reported as -2.62% (inactive). For `ClC1=C(Cl)[C@]2(Cl)[C@@H]3[C@@H]4C[C@@H]([C@H]5O[C@@H]45)[C@@H]3[C@@]1(Cl)C2(Cl)Cl`, the Potency was 23.7 µM (active). In the case of `COc1cccc2c1C(=O)c1c(O)c3c(c(O)c1C2=O)C[C@@](O)(C(=O)CO)CC3OC1CC(N2CCOC(OC)C2)C(O)C(C)O1` (some centres not stated), the “activation” value is reported as 1.78% [at 35.3 µM] (inactive). With `CCCCOC(=O)c1ccccc1N` the “activation” value was -2.23% (inactive). In the case of `C[CH2][Hg][N]1C(=O)C2C(C1=O)C1(Cl)C(Cl)=C(Cl)C2(Cl)C1(Cl)Cl` (configuration not stated), the activation is reported as 13.3% [at 15.8 µM] (inactive). For `CCCCCCCCc1ccc(O)cc1`, the “activation” value was 1.19% (inactive). In the case of `Oc1ccc2[nH]cc(CCCCN3CC=C(c4ccccc4)CC3)c2c1`, the “activation” value is reported as 1.71% [at 35.3 µM] (inactive). In the case of `CC(=O)[O-].CC(=O)[O-].O.O.[Cd+2]`, the “activation” value is reported as 0.0403% (inactive). For `CCCSP(=O)(OCC)SCCC`, the “activation” value was 0.227% (inactive). For `OCCBr`, the “activation” value was 3.41% (inactive).
